Laboratory results: ChEMBL document CHEMBL1961873, “Compounds: GSK PKIS; Assays: Nanosyn kinase panel” (2012)

Key:
[1] = molecular target: Protein kinase C gamma type (Homo sapiens) (UniProt P05129); conditions: at 1 µM;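 note: each value is an averaged percent inhibition of the enzyme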
[2] = molecular target: T1, Protein kinase C iota type (Homo sapiens) (UniProt P41743); conditions: at 0.1 µM
T1 sequence (whole entry): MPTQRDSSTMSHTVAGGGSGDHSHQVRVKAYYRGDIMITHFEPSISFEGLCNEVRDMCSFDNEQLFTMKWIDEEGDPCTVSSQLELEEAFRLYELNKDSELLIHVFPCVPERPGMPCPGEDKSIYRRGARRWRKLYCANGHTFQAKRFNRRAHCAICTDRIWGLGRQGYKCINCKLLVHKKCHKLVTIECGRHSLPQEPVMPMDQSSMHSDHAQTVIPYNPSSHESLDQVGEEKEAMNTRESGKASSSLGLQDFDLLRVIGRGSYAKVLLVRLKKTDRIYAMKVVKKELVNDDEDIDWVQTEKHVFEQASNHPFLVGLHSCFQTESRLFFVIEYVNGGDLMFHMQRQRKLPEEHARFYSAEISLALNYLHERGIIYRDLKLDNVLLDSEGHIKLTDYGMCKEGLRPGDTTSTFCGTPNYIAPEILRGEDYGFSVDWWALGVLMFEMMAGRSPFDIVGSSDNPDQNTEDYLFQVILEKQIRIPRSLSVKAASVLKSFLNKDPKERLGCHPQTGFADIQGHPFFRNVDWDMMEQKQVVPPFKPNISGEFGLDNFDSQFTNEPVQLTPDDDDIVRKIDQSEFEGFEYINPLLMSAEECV

[3] = molecular target: T1, Protein kinase C iota type (Homo sapiens); conditions: at 1 µM
[4] = molecular target: Protein kinase C theta type (Homo sapiens) (UniProt Q04759); conditions: at 0.1 µM
[5] = molecular target: Protein kinase C theta type (Homo sapiens) (UniProt Q04759); conditions: at 1 µM
[6] = molecular target: Protein kinase C beta type (Homo sapiens) (UniProt P05771); conditions: at 0.1 µM
[7] = molecular target: Protein kinase C beta type (Homo sapiens) (UniProt P05771); conditions: at 1 µM
[8] = molecular target: T2, Serine/threonine-protein kinase D1 (Homo sapiens) (UniProt Q15139); conditions: at 0.1 µM
T2 sequence (whole entry): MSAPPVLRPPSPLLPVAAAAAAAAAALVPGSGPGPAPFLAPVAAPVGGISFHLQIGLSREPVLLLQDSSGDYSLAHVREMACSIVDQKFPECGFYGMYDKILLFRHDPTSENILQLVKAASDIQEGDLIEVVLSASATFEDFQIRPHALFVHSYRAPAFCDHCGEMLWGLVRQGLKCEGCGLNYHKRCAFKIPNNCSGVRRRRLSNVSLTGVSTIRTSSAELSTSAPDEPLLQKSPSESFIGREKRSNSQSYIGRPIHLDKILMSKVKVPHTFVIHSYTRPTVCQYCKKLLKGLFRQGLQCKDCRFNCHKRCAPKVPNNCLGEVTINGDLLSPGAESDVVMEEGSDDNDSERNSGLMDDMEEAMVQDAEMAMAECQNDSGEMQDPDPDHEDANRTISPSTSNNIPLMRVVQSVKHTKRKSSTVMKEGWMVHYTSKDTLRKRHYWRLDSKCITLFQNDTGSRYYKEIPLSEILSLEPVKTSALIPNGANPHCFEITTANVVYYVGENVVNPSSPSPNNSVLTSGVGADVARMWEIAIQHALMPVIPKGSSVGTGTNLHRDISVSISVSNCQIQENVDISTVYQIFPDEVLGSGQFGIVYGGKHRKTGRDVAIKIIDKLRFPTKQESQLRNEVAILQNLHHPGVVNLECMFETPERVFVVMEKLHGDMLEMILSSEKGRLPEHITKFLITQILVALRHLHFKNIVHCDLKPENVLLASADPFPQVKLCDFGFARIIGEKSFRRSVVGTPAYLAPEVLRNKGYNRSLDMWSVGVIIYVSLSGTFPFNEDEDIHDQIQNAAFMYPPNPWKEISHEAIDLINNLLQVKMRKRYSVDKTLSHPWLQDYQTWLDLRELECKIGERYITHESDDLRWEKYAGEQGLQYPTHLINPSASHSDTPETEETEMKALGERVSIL

[9] = molecular target: T2, Serine/threonine-protein kinase D1 (Homo sapiens); conditions: at 1 µM
[10] = molecular target: T3, Serine/threonine-protein kinase D2 (Homo sapiens) (UniProt Q9BZL6); conditions: at 0.1 µM
T3 sequence (whole entry): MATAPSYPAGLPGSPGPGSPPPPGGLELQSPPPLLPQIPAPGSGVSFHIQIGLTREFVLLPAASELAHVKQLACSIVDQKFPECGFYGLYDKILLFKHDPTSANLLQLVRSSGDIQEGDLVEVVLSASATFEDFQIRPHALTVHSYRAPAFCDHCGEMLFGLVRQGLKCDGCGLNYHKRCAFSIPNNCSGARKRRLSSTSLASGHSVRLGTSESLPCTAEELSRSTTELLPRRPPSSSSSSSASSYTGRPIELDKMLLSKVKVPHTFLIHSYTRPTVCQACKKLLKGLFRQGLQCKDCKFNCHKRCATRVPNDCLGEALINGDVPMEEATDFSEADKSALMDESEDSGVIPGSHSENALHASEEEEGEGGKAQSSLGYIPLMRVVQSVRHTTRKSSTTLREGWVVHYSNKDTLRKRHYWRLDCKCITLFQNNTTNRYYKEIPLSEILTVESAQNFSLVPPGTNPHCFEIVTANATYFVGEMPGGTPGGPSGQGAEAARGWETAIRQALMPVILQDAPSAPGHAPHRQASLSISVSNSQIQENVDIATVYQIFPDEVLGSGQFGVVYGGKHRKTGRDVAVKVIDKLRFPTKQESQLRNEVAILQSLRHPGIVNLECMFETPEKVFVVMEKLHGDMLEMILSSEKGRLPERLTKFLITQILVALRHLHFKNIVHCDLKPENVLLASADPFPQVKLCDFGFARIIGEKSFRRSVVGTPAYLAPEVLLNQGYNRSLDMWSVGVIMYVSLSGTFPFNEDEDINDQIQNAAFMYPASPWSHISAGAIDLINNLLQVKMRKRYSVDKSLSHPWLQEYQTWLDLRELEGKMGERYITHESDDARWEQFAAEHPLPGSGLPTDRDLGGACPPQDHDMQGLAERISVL

[11] = molecular target: T3, Serine/threonine-protein kinase D2 (Homo sapiens); conditions: at 1 µM
[12] = molecular target: T4, Serine/threonine-protein kinase D3 (Homo sapiens) (UniProt O94806); conditions: at 0.1 µM
T4 sequence (whole entry): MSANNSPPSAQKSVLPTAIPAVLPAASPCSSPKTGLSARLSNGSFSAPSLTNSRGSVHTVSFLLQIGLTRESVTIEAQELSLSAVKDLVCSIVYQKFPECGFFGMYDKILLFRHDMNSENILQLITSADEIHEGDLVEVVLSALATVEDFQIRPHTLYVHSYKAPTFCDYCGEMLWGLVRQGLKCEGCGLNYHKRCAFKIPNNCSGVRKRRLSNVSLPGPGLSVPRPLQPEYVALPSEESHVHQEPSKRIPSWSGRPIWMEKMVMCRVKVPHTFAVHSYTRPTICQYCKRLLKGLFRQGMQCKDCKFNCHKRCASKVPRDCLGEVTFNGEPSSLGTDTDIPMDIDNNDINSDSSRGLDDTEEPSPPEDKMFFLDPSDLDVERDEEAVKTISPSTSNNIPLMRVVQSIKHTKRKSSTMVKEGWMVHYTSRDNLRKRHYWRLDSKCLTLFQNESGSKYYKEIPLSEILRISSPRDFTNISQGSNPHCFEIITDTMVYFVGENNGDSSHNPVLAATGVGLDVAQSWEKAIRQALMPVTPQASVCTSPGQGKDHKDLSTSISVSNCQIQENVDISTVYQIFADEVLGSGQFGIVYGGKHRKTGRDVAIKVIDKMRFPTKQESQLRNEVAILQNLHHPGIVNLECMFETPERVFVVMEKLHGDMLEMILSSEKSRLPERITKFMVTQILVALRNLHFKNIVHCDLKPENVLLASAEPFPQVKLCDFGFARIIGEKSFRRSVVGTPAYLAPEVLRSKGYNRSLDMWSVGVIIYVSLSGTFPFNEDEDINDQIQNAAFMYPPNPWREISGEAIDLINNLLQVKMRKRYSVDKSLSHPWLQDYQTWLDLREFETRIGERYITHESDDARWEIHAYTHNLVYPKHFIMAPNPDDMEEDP

[13] = molecular target: T4, Serine/threonine-protein kinase D3 (Homo sapiens); conditions: at 1 µM
[14] = molecular target: T5, cGMP-dependent protein kinase 1 (Homo sapiens) (UniProt Q13976); conditions: at 0.1 µM
T5 sequence (whole entry): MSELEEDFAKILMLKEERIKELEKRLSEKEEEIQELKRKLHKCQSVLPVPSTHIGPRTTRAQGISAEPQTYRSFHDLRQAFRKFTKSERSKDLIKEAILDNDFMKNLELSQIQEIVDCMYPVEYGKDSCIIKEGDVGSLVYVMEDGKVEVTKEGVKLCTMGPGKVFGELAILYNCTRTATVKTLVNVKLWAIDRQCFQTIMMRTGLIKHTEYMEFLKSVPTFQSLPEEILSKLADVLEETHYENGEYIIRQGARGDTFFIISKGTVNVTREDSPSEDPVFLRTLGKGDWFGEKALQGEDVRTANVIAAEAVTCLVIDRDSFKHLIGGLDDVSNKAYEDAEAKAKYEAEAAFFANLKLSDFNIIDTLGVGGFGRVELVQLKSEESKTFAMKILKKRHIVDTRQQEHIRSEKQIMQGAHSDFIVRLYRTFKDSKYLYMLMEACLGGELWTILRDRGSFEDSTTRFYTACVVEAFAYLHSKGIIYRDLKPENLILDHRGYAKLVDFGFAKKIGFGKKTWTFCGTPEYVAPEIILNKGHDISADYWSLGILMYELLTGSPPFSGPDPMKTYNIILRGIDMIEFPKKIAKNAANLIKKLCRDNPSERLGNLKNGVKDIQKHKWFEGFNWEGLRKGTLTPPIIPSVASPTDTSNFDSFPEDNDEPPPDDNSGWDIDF

[15] = molecular target: T5, cGMP-dependent protein kinase 1 (Homo sapiens); conditions: at 1 µM
[16] = molecular target: T6, cGMP-dependent protein kinase 2 (Homo sapiens) (UniProt Q13237); conditions: at 0.1 µM
T6 sequence (whole entry): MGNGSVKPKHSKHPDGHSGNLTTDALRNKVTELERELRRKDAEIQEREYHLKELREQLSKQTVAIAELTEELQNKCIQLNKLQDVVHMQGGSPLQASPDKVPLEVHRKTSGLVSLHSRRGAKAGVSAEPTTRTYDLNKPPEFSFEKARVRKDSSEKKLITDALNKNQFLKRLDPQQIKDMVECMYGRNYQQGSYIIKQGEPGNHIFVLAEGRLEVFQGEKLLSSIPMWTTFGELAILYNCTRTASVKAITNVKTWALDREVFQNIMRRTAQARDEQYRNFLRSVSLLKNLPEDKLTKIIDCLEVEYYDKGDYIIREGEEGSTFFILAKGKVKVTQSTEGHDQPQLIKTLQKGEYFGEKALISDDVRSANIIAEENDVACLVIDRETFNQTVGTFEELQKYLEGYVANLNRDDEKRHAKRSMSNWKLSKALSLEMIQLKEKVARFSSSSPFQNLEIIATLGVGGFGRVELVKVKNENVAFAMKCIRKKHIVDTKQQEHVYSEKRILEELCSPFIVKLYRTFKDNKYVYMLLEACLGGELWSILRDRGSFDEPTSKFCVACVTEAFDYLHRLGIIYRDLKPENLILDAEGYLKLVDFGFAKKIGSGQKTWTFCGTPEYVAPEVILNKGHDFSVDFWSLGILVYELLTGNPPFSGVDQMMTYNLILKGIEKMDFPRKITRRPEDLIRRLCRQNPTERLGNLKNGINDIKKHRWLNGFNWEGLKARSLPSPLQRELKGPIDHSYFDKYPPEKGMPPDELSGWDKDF

[17] = molecular target: T6, cGMP-dependent protein kinase 2 (Homo sapiens); conditions: at 1 µM
[18] = molecular target: T7, cAMP-dependent protein kinase catalytic subunit PRKX (Homo sapiens) (UniProt P51817); conditions: at 0.1 µM
T7 sequence (whole entry): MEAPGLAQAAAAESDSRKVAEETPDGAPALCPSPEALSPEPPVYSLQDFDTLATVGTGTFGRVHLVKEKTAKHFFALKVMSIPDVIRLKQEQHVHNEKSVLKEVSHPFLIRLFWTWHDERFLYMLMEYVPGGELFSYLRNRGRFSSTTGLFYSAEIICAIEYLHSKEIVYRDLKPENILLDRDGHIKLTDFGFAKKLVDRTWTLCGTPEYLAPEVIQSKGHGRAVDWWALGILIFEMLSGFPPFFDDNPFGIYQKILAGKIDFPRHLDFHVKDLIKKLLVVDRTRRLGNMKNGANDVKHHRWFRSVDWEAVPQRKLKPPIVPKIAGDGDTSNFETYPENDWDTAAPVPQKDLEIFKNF

[19] = molecular target: T7, cAMP-dependent protein kinase catalytic subunit PRKX (Homo sapiens); conditions: at 1 µM
[20] = molecular target: Rho-associated protein kinase 1 (Homo sapiens) (UniProt Q13464); conditions: at 0.1 µM;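 note: values are mean percent inhibition of ROCK1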
Sequence of Rho-associated protein kinase 1 (Homo sapiens) (Q13464 2-1354 limits assumed): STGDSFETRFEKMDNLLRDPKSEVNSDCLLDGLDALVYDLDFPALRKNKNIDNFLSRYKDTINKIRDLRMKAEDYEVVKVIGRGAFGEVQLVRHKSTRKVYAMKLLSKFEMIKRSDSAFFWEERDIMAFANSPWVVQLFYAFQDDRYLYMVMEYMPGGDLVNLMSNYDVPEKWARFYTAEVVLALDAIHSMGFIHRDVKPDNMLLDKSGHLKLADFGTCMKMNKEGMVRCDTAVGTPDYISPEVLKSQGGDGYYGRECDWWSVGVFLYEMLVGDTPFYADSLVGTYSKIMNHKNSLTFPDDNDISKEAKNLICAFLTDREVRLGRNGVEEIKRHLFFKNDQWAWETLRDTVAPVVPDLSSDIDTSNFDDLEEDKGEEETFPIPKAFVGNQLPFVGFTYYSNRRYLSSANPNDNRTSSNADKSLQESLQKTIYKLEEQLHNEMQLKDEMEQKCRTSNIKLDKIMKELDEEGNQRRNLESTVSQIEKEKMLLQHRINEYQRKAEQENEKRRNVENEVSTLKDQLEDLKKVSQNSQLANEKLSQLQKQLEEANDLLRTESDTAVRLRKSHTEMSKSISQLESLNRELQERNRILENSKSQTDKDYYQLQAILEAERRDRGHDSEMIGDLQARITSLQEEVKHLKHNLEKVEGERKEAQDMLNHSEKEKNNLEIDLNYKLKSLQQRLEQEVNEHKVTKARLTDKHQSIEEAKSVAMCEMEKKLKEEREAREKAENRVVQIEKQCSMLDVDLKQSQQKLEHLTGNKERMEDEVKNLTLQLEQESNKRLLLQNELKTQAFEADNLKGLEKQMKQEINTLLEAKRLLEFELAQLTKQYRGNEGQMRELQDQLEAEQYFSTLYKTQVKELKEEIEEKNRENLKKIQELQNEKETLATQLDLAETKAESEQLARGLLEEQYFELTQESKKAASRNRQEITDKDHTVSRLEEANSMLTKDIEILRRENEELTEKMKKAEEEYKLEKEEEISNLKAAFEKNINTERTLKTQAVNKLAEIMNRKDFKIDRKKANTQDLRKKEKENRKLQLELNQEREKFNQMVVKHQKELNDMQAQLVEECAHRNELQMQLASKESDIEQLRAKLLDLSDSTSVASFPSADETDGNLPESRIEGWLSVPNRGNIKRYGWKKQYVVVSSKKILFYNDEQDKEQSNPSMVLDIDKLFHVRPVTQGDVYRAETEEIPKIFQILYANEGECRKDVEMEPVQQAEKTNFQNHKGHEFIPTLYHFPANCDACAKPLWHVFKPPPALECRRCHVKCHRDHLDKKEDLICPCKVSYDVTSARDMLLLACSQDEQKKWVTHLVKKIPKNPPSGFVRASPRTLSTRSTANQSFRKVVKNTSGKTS

Sequence of Protein kinase C theta type (Homo sapiens) (Q04759 whole entry, looked up): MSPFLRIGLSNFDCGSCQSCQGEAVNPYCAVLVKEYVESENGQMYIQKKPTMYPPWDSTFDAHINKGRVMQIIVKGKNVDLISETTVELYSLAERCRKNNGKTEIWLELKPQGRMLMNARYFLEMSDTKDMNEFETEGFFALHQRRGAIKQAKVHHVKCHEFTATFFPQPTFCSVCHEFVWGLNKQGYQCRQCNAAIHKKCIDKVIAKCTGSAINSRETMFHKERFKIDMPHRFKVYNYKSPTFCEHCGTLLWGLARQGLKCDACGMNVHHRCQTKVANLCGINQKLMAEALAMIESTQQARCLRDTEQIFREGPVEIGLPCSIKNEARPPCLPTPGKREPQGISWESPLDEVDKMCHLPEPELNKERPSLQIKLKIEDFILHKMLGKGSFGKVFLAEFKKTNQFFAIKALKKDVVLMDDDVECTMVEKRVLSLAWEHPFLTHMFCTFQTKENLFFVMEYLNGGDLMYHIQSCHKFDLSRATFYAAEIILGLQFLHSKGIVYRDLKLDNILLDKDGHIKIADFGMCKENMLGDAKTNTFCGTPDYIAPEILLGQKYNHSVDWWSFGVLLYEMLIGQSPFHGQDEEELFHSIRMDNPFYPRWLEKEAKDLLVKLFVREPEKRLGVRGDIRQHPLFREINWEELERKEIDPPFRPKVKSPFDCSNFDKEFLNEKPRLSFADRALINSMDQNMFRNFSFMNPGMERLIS
Sequence of Protein kinase C beta type (Homo sapiens) (P05771 2-671 limits assumed): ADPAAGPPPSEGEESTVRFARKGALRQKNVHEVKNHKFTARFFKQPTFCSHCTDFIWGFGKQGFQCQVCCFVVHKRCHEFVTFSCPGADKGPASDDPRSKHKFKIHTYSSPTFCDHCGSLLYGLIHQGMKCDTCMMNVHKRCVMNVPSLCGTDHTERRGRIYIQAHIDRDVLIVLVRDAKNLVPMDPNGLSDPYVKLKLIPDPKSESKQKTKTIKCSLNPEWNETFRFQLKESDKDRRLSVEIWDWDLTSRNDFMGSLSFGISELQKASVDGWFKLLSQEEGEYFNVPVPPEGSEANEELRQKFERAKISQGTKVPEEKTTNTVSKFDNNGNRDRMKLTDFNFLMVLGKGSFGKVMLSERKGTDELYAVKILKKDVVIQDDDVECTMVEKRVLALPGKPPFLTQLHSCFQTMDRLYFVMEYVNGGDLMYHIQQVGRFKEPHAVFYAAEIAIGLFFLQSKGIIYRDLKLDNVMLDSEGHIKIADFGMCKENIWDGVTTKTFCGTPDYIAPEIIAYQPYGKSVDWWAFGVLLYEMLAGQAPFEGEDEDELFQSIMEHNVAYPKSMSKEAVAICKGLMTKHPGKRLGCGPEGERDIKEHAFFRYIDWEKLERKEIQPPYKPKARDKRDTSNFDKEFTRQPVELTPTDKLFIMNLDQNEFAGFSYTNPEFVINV

Row | Compound | inhibition [1] [%] | inhibition [2] [%] | inhibition [3] [%] | inhibition [4] [%] | inhibition [5] [%] | inhibition [6] [%] | inhibition [7] [%] | inhibition [8] [%] | inhibition [9] [%] | inhibition [10] [%] | inhibition [11] [%] | inhibition [12] [%] | inhibition [13] [%] | inhibition [14] [%] | inhibition [15] [%] | inhibition [16] [%] | inhibition [17] [%] | inhibition [18] [%] | inhibition [19] [%] | inhibition [20] [%]
1 | CN(C)c1cc2c(Nc3ccc4c(cnn4Cc4ccccc4)c3)ncnc2cn1 | -1.38 | 0.79 | 1.74 | 0.5 | 0.28 | 0.51 | 0.93 | 2.68 | 5.12 | 3.3 | 4.01 | 3.24 | 4.21 | 0.2 | 4.15 | 2.57 | 2.77 | 1.48 | 0.84 | 0.25
2 | Cc1ccc(C(=O)NC2CC2)cc1-c1ccc2[nH]ncc2c1 | 0.02 | -1.83 | -1.13 | -1.64 | 0.05 | -0.94 | -0.69 | -4.08 | -2.68 | -2.91 | 0.22 | -3.35 | -2.14 | -1.78 | 1.62 | -1.53 | -0.47 | -1.3 | -0.54 | -0.64
3 | C[C@@H](Oc1cc(-n2cnc3ccc(OC[C@@H](O)CO)cc32)sc1C(N)=O)c1ccccc1Cl | -0.26 | -0.24 | 1.09 | -0.9 | 0.85 | -1.05 | 2.03 | -1.17 | 0.36 | 0.81 | 1.51 | -1.65 | 0.06 | -2.27 | -0.2 | -0.02 | -0.19 | -1.09 | -8.23 | 0.14
